Data taken from PubChem BioAssay.
For part of these data: Entries with a potency or affinity are not part of this list. Active and inactive are the calls of the source.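 The calls were made as follows, unless noted: active = calcium signal ratio cut to more than 3 SD under the fully stimulated control mean yet still positive, in both repeats and the primary screen; inactive = the rest.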

Assays:
[1] = system: TRPC4 beta (transient receptor potential cation channel C4), mouse; assay: TRPC4 cation channel opening, retest – cell-based, Fluo4 calcium, HEK293 TRPC4beta/mu-opioid, duplicates, 10 µM, confirmation (AID 2426;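 active = fluorescence ratio normalized to control raised more than 50% in primary screen plus both repeat runs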); details: Fluo4 calcium fluorescence, at 10 µM; hits give high values
[2] = system: transient receptor potential cation channel C4 beta (TRPC4), mouse; assay: TRPC4 cation channel opening, second retest – cell-based, second round, Fluo4, HEK293 TRPC4beta/mu-opioid, 1 µM, confirmation (AID 2461;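 active = primary screen active and over 50% activation in each of two duplicate runs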); details: Fluo4 calcium fluorescence, at 1 µM; hits give high values
[3] = system: TRPC4 (transient receptor potential cation channel C4 beta), mouse; assay: potentiation of DAMGO EC20 TRPC4 response – cell-based, second round, Fluo-4, HEK293 TRPC4beta/mu-opioid, 1 µM, confirmation (AID 2554;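 active = primary screen hit whose fluorescence ratio, in both repeats, exceeds the weak agonist control mean by 3 SD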); details: DAMGO EC20, Fluo-4 calcium flux, at 1 µM; hits give high values
[4] = system: TRPC4 beta (transient receptor potential cation channel C4), mouse; assay: potentiation of DAMGO EC20 TRPC4 response – cell-based, Fluo-4, HEK293 TRPC4beta/mu-opioid, confirmation (AID 2555;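 active = primary screen hit whose calcium fluorescence ratio, in both repeats, exceeds the weak agonist control mean by 3 SD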); details: DAMGO EC20, Fluo-4 calcium flux, at 10 µM; hits give high values
[5] = molecular target: Short transient receptor potential channel 4 (Mus musculus) (UniProt Q9QUQ5); assay: blockers of DAMGO-evoked TRPC4 calcium flux – cell-based, Fluo4, HEK293 TRPC4beta/mu-opioid, confirmation (AID 2636;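 active = calcium signal cut by more than 3 SD below the full-agonist control yet still positive, in both repeats and the earlier primary screen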); details: at 10 µM; hits give high values
[6] = molecular target: Short transient receptor potential channel 4 (Mus musculus) (UniProt Q9QUQ5); assay: blockers of DAMGO-evoked TRPC4 calcium flux – cell-based, second round, Fluo4, HEK293 TRPC4beta/mu-opioid, 1 µM, confirmation (AID 2637); details: at 1 µM; hits give high values;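 as to inhibition: percent of integrated ratio relative to wells lacking test compound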
[7] = molecular target: Short transient receptor potential channel 4 (Mus musculus) (UniProt Q9QUQ5); assay: calcium entry via TRPC4 opening agents – cell-based, HEK293 TRPC4/mu-opioid, Fluo-4 calcium, dose response (AID 434937;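 active = primary screen activator hit with a dose response curve and TRPC4 channel activation at any tested dose; inactive = no activation, no dose response, or not a primary hit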)
[8] = molecular target: Short transient receptor potential channel 4 (Mus musculus) (UniProt Q9QUQ5); assay: potentiation of DAMGO-evoked TRPC4 calcium signal – cell-based, HEK293 TRPC4/mu-opioid, Fluo-4 calcium, EC20 DAMGO, dose response (AID 434941;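 active = earlier screen potentiator hit that boosts the TRPC4 ion channel at some dose, with a dose response; inactive = no potentiation, no dose response, or not a prior hit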;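 also: calcium entry triggered by an EC20 dose of DAMGO at the co-expressed mu-opioid receptor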)
[9] = molecular target: Short transient receptor potential channel 6 (Mus musculus) (UniProt Q61143); assay: TRPC6 blockade by TRPC4 inhibitor hits – cell-based, HEK293, membrane potential dye, duplicate, selectivity assay for TRPC4 inhibitor project, confirmation (AID 434948;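 active = active in primary screen and both duplicates, each dropping signal beyond three positive-control SD with fluorescence still positive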); details: HEK293 TRPC6, membrane potential dye fluorescence, at 10 µM, stimulated with maximal-effect acetylcholine; hits give high values
[10] = molecular target: Short transient receptor potential channel 6 (Mus musculus) (UniProt Q61143); assay: TRPC6 opening by TRPC4 activator hits – cell-based, HEK293, membrane potential dye, duplicate, selectivity assay for TRPC4 activator project, confirmation (AID 434950;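 active = membrane potential signal rise above negative control mean plus 3 SD in both duplicates, also active in the earlier TRPC4 screen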;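 as to activation: 0% = buffer only wells and 100% = acetylcholine maximal-effect wells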); details: HEK293 TRPC6, membrane potential fluorescence, at 10 µM; activation: hits give high values; outcome: activation
[11] = molecular target: Short transient receptor potential channel 6 (Mus musculus) (UniProt Q61143); assay: positive modulators of mouse TRPC6 channel – HEK293 cells, membrane potential dye, duplicate, selectivity assay for TRPC4 potentiator project, confirmation (AID 434952;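 active = compound raising the membrane signal above positive-control mean plus 3 SD in both repeats, and a primary screen hit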); details: HEK293 TRPC6, membrane potential dye fluorescence, at 10 µM, maximal acetylcholine added after compound; hits give high values
[12] = molecular target: Short transient receptor potential channel 4 (Mus musculus) (UniProt Q9QUQ5); assay: calcium flux activators in TRPC4/5HT1a cells, counter-screen for TRPC4 activator project, cell-based, second counter screen, HEK293 TRPC4/5HT1a, Fluo-4 (AID 434977;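 active = calcium signal rise above buffer-control mean plus 5 SD in both duplicates, and also a hit in the primary screen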); details: Fluo-4 calcium flux, at 10 µM; hits give high values
[13] = serotonin-gated TRPC4 signal block – cell-based, second counter screen, HEK293 TRPC4/5HT1a, Fluo-4, counter-screen for TRPC4 inhibitor project, confirmation (AID 434978;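 active = primary screen active whose calcium signal fell more than 3 SD beyond the full-serotonin control mean in both duplicate plates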;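 as to outcome: serotonin given first at submaximal then at maximal dose after compound preincubation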); details: Fluo-4 calcium flux, at 10 µM, serotonin added to trigger calcium flux; hits give high values
[14] = system: TRPC4 (mouse), co-expressed with 5HT1a in HEK293; assay: enhancement of serotonin-evoked TRPC4 response – cell-based, second counter screen, HEK293 TRPC4/5HT1a, Fluo-4, counter-screen for TRPC4 potentiator project, confirmation (AID 434979;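 active = signal rise over 3 SD above mean of control wells given weak agonist, in both repeats and first screen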); details: Fluo-4 calcium flux, at 10 µM, serotonin added at its EC20 dose; hits give high values
[15] = nonspecific calcium rise without TRPC4 – cell-based, HEK293 mu-opioid receptor line, counter-screen for TRPC4 activator project, confirmation (AID 449723;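 active = hit in primary screen, with calcium signal over 5 SD above buffer well mean in both duplicates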;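 also: counter screen cells carry the mu-opioid receptor alone and lack TRPC4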); details: HEK293 mu-opioid cells, Fluo-4 calcium fluorescence, at 10 µM; hits give high values
[16] = nonspecific potentiation of DAMGO calcium response – cell-based, HEK293 mu-opioid receptor line, counter-screen for TRPC4 allosteric potentiator project, confirmation (AID 449724;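 active = calcium signal rise more than 3 SD above the low-dose agonist control mean, in both duplicate plates and the primary screen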); details: HEK293 mu-opioid receptor cells, Fluo-4 calcium flux, at 10 µM, compound added before EC20 DAMGO stimulus; hits give high values

Chain of Short transient receptor potential channel 4 (Mus musculus) (Q9QUQ5 whole entry, looked up): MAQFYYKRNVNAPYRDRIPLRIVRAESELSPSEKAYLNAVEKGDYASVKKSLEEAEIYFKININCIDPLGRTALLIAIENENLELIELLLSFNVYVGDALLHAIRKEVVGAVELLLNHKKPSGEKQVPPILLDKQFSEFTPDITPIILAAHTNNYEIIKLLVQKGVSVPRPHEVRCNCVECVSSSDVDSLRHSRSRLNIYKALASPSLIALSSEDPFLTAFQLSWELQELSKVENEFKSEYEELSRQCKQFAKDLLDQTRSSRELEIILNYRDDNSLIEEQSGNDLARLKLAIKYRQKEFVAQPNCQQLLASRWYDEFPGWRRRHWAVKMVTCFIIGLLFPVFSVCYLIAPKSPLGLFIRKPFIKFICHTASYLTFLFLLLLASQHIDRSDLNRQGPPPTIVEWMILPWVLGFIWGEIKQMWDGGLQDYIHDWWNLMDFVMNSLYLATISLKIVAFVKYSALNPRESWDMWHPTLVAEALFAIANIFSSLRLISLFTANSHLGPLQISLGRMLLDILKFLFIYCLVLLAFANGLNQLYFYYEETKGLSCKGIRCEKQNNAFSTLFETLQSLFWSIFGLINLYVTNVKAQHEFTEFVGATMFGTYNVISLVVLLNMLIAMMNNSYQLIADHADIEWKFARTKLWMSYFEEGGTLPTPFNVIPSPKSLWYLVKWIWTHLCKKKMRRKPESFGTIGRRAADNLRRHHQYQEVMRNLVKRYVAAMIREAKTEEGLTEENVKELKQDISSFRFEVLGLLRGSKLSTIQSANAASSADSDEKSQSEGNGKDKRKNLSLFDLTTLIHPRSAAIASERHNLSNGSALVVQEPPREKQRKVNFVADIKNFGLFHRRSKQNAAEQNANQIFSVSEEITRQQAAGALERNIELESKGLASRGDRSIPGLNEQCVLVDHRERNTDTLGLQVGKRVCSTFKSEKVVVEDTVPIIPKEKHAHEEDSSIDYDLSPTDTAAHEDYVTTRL
Chain of Short transient receptor potential channel 6 (Mus musculus) (Q61143 whole entry, looked up): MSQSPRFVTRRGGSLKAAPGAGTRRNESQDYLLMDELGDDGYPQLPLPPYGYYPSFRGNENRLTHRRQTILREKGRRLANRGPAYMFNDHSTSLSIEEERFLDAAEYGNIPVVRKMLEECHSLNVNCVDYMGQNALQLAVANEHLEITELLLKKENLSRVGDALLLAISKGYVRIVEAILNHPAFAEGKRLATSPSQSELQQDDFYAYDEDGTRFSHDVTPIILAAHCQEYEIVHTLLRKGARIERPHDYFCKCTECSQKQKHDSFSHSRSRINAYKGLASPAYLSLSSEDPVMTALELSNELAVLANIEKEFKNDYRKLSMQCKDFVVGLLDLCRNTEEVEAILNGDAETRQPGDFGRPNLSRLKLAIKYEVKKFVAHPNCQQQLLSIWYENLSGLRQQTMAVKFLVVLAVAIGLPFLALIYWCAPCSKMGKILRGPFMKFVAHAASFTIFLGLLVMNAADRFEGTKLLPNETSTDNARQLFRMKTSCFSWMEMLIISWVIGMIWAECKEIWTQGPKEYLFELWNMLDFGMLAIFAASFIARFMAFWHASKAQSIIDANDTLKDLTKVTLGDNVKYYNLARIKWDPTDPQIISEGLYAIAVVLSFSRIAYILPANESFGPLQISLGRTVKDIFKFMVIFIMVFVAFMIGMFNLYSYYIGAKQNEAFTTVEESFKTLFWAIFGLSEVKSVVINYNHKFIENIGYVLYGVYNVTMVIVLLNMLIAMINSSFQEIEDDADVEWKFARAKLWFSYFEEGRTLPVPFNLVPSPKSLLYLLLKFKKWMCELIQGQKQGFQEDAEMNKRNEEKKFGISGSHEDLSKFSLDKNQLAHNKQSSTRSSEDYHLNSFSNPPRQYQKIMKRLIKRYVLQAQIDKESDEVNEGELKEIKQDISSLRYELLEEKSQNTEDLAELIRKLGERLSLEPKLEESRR

COCCNc1c2c(nc3ccccc13)CCC2
inactive: outcome [1] | outcome [2] | outcome [3] | outcome [4] | outcome [7] | outcome [8] | outcome [10] | outcome [11] | outcome [12] | outcome [14] | outcome [15] | outcome [16]
active: inhibition [5] 100% | inhibition [6] 57% | inhibition [9] 37.5% | inhibition [13] 11.8%

COc1ccc(/C=C2/SC(=S)N(CCCC(=O)Nc3ccccc3C(=O)O)C2=O)cc1
active: inhibition [5] 81% | inhibition [6] 48% | inhibition [13] 36.7%
inactive: outcome [1] | outcome [2] | outcome [3] | outcome [4] | outcome [7] | outcome [8] | outcome [9] | outcome [10] | outcome [11] | outcome [12] | outcome [14] | outcome [15] | outcome [16]

COc1ccc2nc(NCc3ccccc3)[nH]c2c1
inactive: outcome [1] | outcome [2] | outcome [3] | outcome [4] | outcome [7] | outcome [8] | outcome [9] | outcome [10] | outcome [11] | outcome [12] | outcome [14] | outcome [15] | outcome [16]
active: inhibition [5] 94% | inhibition [6] 50% | inhibition [13] 23.6%

CCCCn1c(NC(=O)c2ccccc2)nc2ccccc21
inactive: outcome [1] | outcome [2] | outcome [3] | outcome [5] | outcome [6] | outcome [7] | outcome [8] | outcome [9] | outcome [10] | outcome [11] | outcome [12] | outcome [13] | outcome [14] | outcome [15] | outcome [16]
active: potentiation [4] 20%

CSC1=NC2(CCCCC2)C2=C(CCCC2)N1
inactive: outcome [1] | outcome [2] | outcome [3] | outcome [4] | outcome [6] | outcome [7] | outcome [8] | outcome [9] | outcome [10] | outcome [11] | outcome [12] | outcome [14] | outcome [15] | outcome [16]
active: inhibition [5] 96% | inhibition [13] 33%

CC(OCC(O)CN(C)CCOc1ccccc1)c1ccc(Cl)cc1 (stereo not given)
inactive: outcome [1] | outcome [2] | outcome [3] | outcome [4] | outcome [7] | outcome [8] | outcome [9] | outcome [10] | outcome [11] | outcome [12] | outcome [14] | outcome [15] | outcome [16]
active: inhibition [5] 94% | inhibition [6] 44% | inhibition [13] 22.2%

CCOc1ccc(CN2CCN(C(=O)c3ccccc3)CC2)cc1
inactive: outcome [1] | outcome [2] | outcome [3] | outcome [4] | outcome [6] | outcome [7] | outcome [8] | outcome [9] | outcome [10] | outcome [11] | outcome [12] | outcome [14] | outcome [15] | outcome [16]
active: inhibition [5] 79% | inhibition [13] 44.7%

CN(C)CCN1C(=O)C2C(C(=O)Nc3cc(Cl)cc(Cl)c3)C3C=CC2(O3)C1C(=O)NC1CCCCC1 (stereo not given)
inactive: outcome [1] | outcome [2] | outcome [3] | outcome [4] | outcome [6] | outcome [7] | outcome [8] | outcome [9] | outcome [10] | outcome [11] | outcome [12] | outcome [13] | outcome [14] | outcome [15] | outcome [16]
active: inhibition [5] 71%

COc1cccc(/C=C2\SC(=S)N(NS(=O)(=O)c3ccc(C)cc3)C2=O)c1OC
inactive: outcome [1] | outcome [2] | outcome [3] | outcome [4] | outcome [6] | outcome [7] | outcome [8] | outcome [9] | outcome [10] | outcome [11] | outcome [12] | outcome [14] | outcome [15] | outcome [16]
active: inhibition [5] 95% | inhibition [13] 4.07%

CCOc1ccccc1N(CC)C(=O)c1nn(C)c2c1CSc1ccccc1-2
active: inhibition [5] 95% | inhibition [6] 40% | inhibition [13] 18.7%
inactive: outcome [1] | outcome [2] | outcome [3] | outcome [4] | outcome [7] | outcome [8] | outcome [9] | outcome [10] | outcome [11] | outcome [12] | outcome [14] | outcome [15] | outcome [16]

CN(C)C(CNC(=O)c1ccccc1OCc1ccc(Cl)cc1)c1ccco1 (stereo not given)
active: inhibition [5] 84% | inhibition [6] 62% | inhibition [13] 23%
inactive: outcome [1] | outcome [2] | outcome [3] | outcome [4] | outcome [7] | outcome [8] | outcome [9] | outcome [10] | outcome [11] | outcome [12] | outcome [14] | outcome [15] | outcome [16]

CCOC(=O)C1(Cc2cccc(OC)c2)CCN(Cc2ccc(OC)c(O)c2)CC1
inactive: outcome [1] | outcome [2] | outcome [3] | outcome [4] | outcome [5] | outcome [6] | outcome [7] | outcome [8] | outcome [9] | outcome [10] | outcome [11] | outcome [12] | outcome [13] | outcome [14] | outcome [15] | outcome [16]

CCOc1ccc(-c2cc(NC(=O)c3c(F)cccc3F)c(C(=O)O)s2)cc1
active: inhibition [5] 98% | inhibition [6] 41% | inhibition [13] 6.94%
inactive: outcome [1] | outcome [2] | outcome [3] | outcome [4] | outcome [7] | outcome [8] | outcome [9] | outcome [10] | outcome [11] | outcome [12] | outcome [14] | outcome [15] | outcome [16]

CCOC(=O)CSc1nc2c(sc(=S)n2-c2ccccc2OC)c(=O)n1-c1ccccc1OC
inactive: outcome [1] | outcome [2] | outcome [3] | outcome [4] | outcome [7] | outcome [8] | outcome [9] | outcome [10] | outcome [11] | outcome [12] | outcome [14] | outcome [15] | outcome [16]
active: inhibition [5] 71% | inhibition [6] 38% | inhibition [13] 31.3%

O=C(NCCCN1CCOCC1)c1ccc(NC(=O)C2COc3ccccc3O2)cc1 (stereo not given)
active: activation [10] 49.5%
inactive: outcome [1] | outcome [2] | outcome [3] | outcome [4] | outcome [5] | outcome [6] | outcome [7] | outcome [8] | outcome [9] | outcome [11] | outcome [12] | outcome [13] | outcome [14] | outcome [15] | outcome [16]
